Test systems include SK-MEL-2 melanoma; EKVX NSCLC; UO-31 renal; TK-10 renal; ACHN renal; CAKI-1 renal; A498 renal; CCRF-CEM leukemia; MOLT-4 leukemia; SN12C renal.
Experiment in all cases: NCI-60 one-dose screen, 48 h (100 = growth as untreated, 0 = no growth, -100 = all killed)
Common to all, as to conditions: 10 µM

This is part of a sample that, as a whole, favours compounds with a hit. Of some 83,000 tested, about 20% had one in any assay.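 Step 1: grow cells in 96-well plates. Step 2: add test compound at a single concentration. Step 3: incubate 48 h. Step 4: record percent growth.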 Values without a mark were called inactive. Activity calls are given as the source filed them. How the source made its calls: active means growth percent below 10; inactive means the rest.

Take `CCCCN(CCCC)c1ccc(C(=NC(C)CCCN(CC)CC)c2ccc(N(C)C)cc2)cc1` (centres undefined): the growth with SK-MEL-2 melanoma was -78.9% (active); in the test with EKVX NSCLC it was -30.4% (active); in the test with UO-31 renal it was -87.8% (active); in the test on TK-10 renal, -8.82% (active); with ACHN renal, -41.3% (active); in the test with CAKI-1 renal, -5.33% (active). Also, the results for the growth in the test with A498 renal, with CCRF-CEM leukemia and in the test on MOLT-4 leukemia were -12.4% (active), 7.26% (active) and -6.33% (active), respectively.

With `CC(=O)n1nc(C(=O)OC(C)(C)C)c2cc(F)c(F)cc21`, the growth with SK-MEL-2 melanoma is 100%; with EKVX NSCLC it was 105%; in the test on UO-31 renal it was 92.6%; in the test with TK-10 renal, 113%; in the test with ACHN renal, 108%; with CAKI-1 renal, 101%. Further, the figures for the growth with A498 renal, with CCRF-CEM leukemia and in the test on MOLT-4 leukemia were 104%, 97.5% and 95%, respectively.

On to `CCC(CCNc1cc(OC)cc2cccnc12)CN1C(=O)c2ccccc2C1=O` (centres undefined), for which the growth is 108% in the test with SK-MEL-2 melanoma; 95.5% in the test on EKVX NSCLC; 94.7% with UO-31 renal; 119% in the test on TK-10 renal; 102% in the test on ACHN renal; 92.8% in the test with CAKI-1 renal. The growth in the test on A498 renal was 117%; with CCRF-CEM leukemia it was 99.3%; in the test on MOLT-4 leukemia it was 108%.

With `Cc1cc(C)c2nc(C)c(C)[n+]([O-])c2c1`, the growth with SK-MEL-2 melanoma is 106%; with EKVX NSCLC it was 99.1%; in the test on UO-31 renal it was 88.3%; in the test on TK-10 renal it was 99.3%; in the test with ACHN renal it was 109%; with CAKI-1 renal, 96.9%. In addition, the growth was 146% in the test with A498 renal, 66% in the test with CCRF-CEM leukemia and 83.1% in the test with MOLT-4 leukemia.

Regarding `CCN(CC)CCOC(=O)c1ccc(N=Nc2ccc(O)c(OC)c2)cc1`, the growth was 87.8% with SK-MEL-2 melanoma; 99.2% in the test on EKVX NSCLC; 87.8% in the test with UO-31 renal; 87.2% in the test with TK-10 renal; 105% in the test on ACHN renal; 97.4% in the test with CAKI-1 renal. For the same molecule, the growth was 80.8% in the test on A498 renal, 99.5% with CCRF-CEM leukemia and 93.8% in the test on MOLT-4 leukemia.

Regarding `CCC1(C)OC(=O)NC1=O` (centres undefined), the growth was 106% in the test on SK-MEL-2 melanoma; 101% in the test with EKVX NSCLC; 88.6% with UO-31 renal; 99.3% in the test on TK-10 renal; 102% in the test with ACHN renal; 97.8% with CAKI-1 renal. Also, the growth in the test with A498 renal was 125%; in the test with CCRF-CEM leukemia it was 83.1%; with MOLT-4 leukemia, 112%.

For the molecule `Cc1cc(O)c(C2=NN(c3ccc(S(N)(=O)=O)cc3)C(c3ccc(N(C)C)cc3)C2)c(C)c1Cl` (centres undefined), the growth with SK-MEL-2 melanoma is 92.5%; with EKVX NSCLC it was 51.1%; in the test with SN12C renal, 74.8%; in the test on TK-10 renal it was 113%; in the test on ACHN renal, 88.6%; in the test with A498 renal it was 74.3%. In addition, the growth in the test with CCRF-CEM leukemia was 28%; with MOLT-4 leukemia, 27.3%.

As for `CCOC(=O)c1sc(NC(=O)c2cc(OC)c(OC)c(OC)c2)nc1C`, the growth in the test on SK-MEL-2 melanoma was 30.8%; with EKVX NSCLC, 99.8%; in the test with SN12C renal it was 92.6%; in the test with UO-31 renal, 75.7%; with ACHN renal it was 105%; in the test with CAKI-1 renal it was 116%. The growth was 88.8% in the test with A498 renal, 88.3% with CCRF-CEM leukemia and 87.6% with MOLT-4 leukemia.

As to `COc1ccc2nc(/C=C/c3ccc(N(C)C)cc3)sc2c1`, the growth with SK-MEL-2 melanoma is 101%; in the test on EKVX NSCLC, 96.9%; in the test with SN12C renal, 91.4%; in the test with ACHN renal, 104%; with CAKI-1 renal, 97.6%; in the test on A498 renal it was 71.7%. Further, the growth in the test with CCRF-CEM leukemia is 82.6%; in the test with MOLT-4 leukemia, 77.7%.

With `CCCCn1c(=O)[nH]c(N)c(C(c2ccc(Cl)cc2)c2c(N)[nH]c(=O)n(CCCC)c2=O)c1=O`, the growth in the test on SK-MEL-2 melanoma was 6.4% (active); in the test with EKVX NSCLC, 48.6%; in the test on UO-31 renal it was 95.4%; with TK-10 renal it was 50.7%; with ACHN renal, 67.2%; in the test on CAKI-1 renal, 90.7%. In addition, the growth in the test on A498 renal is 89.3%; in the test on CCRF-CEM leukemia, 16.7%; in the test on MOLT-4 leukemia it was -11.8% (active).

In the case of `CC(=O)OC1Oc2ccccc2-c2oc(=O)c(-c3ccc(F)cc3)cc21` (centres undefined), the growth is 86.2% in the test with SK-MEL-2 melanoma; 34.2% in the test on EKVX NSCLC; 88.3% in the test with SN12C renal; 92.9% with TK-10 renal; 104% in the test with ACHN renal; 93.1% with CAKI-1 renal. Moreover, the growth is -16.1% (active) in the test on A498 renal, 91.5% with CCRF-CEM leukemia and 88.6% in the test with MOLT-4 leukemia.

For the molecule `Cc1cc(=O)oc2cc(OCc3cn(CC(O)CO)nn3)ccc12` (centres undefined), the growth in the test with SK-MEL-2 melanoma was 115%; with EKVX NSCLC, 97%; with SN12C renal, 102%; with TK-10 renal, 105%; in the test with ACHN renal, 105%; in the test with CAKI-1 renal it was 109%. In addition, the results for the growth with A498 renal, in the test with CCRF-CEM leukemia and with MOLT-4 leukemia were -3.54% (active), 92.5% and 98.6%, respectively.

Turning to `C(=C\c1nc2ccccc2s1)/c1ccc(N2CCOCC2)s1`, the growth in the test with SK-MEL-2 melanoma is 81.2%; with EKVX NSCLC, 87.8%; with SN12C renal it was 93.8%; in the test with TK-10 renal, 89.6%; with ACHN renal, 63.4%; with CAKI-1 renal it was 83.3%. For the same molecule, the growth in the test with A498 renal is 86.4%; in the test with CCRF-CEM leukemia, 58.2%; with MOLT-4 leukemia, 51%.

With `CN1/C(=C\C(I)C(I)C2=[N+](C)c3ccccc3C2(C)C)C(C)(C)c2ccccc21` (centres undefined), the growth with SK-MEL-2 melanoma was -13% (active); with EKVX NSCLC, 7.21% (active); in the test with UO-31 renal, -1.6% (active); in the test on TK-10 renal, 18.7%; in the test with ACHN renal, 4.88% (active); in the test on CAKI-1 renal, 21.5%. Further, the growth with A498 renal was -2.55% (active); in the test with CCRF-CEM leukemia, 12.1%; with MOLT-4 leukemia, -12.5% (active).

In the case of `S=c1c2ncccc2c(-c2ccccn2)nn1Cc1ccccn1`, the growth was 92.1% with SK-MEL-2 melanoma; 99.3% in the test with EKVX NSCLC; 82.2% in the test on UO-31 renal; 99.5% with TK-10 renal; 104% with ACHN renal; 92.1% with CAKI-1 renal. Further, the growth with A498 renal was 134%; in the test on CCRF-CEM leukemia, 84.2%; in the test on MOLT-4 leukemia, 93.3%.

`COc1ccc(-c2nnc(N3CCN(C(=O)CN4CCN(c5ccc(Cl)cc5)CC4)CC3)nc2-c2ccc(OC)cc2)cc1`: the growth with SK-MEL-2 melanoma is 65.7%; in the test with EKVX NSCLC it was 45.4%; in the test with SN12C renal, 57.5%; in the test on TK-10 renal, 90.6%; in the test with ACHN renal it was 85%; with A498 renal, 73.7%. Also, the growth in the test on CCRF-CEM leukemia is 47.2%; in the test on MOLT-4 leukemia it was 8.77% (active).

`C/C(=N\NC(=O)c1sc(=S)n(C)c1N)c1cc2ccccc2o1`: the growth in the test with SK-MEL-2 melanoma was 74.4%; with EKVX NSCLC, 64.8%; in the test with SN12C renal, 72.2%; in the test with TK-10 renal it was 56.6%; with ACHN renal it was 59.7%; in the test on CAKI-1 renal, 50%. Moreover, the growth in the test on A498 renal was 33.3%; with CCRF-CEM leukemia, 51.2%; with MOLT-4 leukemia, 35.7%.

With `C/C(=N/NC(=O)c1sc(=S)n(C)c1N)c1cc2cc(Cl)ccc2o1`, the growth with SK-MEL-2 melanoma was 98.9%; with EKVX NSCLC, 98.5%; in the test with SN12C renal, 90.8%; in the test with TK-10 renal it was 101%; with ACHN renal, 96%; in the test with CAKI-1 renal it was 117%. Moreover, the figures for the growth with A498 renal, in the test on CCRF-CEM leukemia and with MOLT-4 leukemia were -3.76% (active), 81.8% and 76.5%, respectively.

Values taken from PubChem BioAssay (NCI).
